Consider eight molecules from PubChem BioAssay (EPA / NIEHS).

The AC50 is the midpoint of the concentration-response curve, whichever way the signal moves.

SMILES strings stand for the structures. Records with an inconclusive call do not appear. Active and inactive are the calls of the source. How the source made its calls: active means hit-call score of the fitted dose curve at least 0.9, where 1 is the maximum; inconclusive means response in the unintended direction; inactive means score below 0.9.

The target of test [1] is Adra2b (gene 24174) (UniProt P19328). In words: NVS_GPCR_rmAdra2B: NovaScreen (NVS) G Protein-Coupled Receptor Assay for hybird cells Adrenergic, Alpha 2B Receptor (Adra2B) (AID 2283306). A digest of the protocol: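 Radioligand filter-binding assay on membrane proteins from neuroglioma/blastoma hybrid cells (rodent), 1 h after dosing; scintillation counting, loss of signal vs DMSO. Primary screen in duplicate at 25 uM, actives then run in concentration series.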
Chain of Adra2b (gene 24174) (P19328 whole entry, looked up): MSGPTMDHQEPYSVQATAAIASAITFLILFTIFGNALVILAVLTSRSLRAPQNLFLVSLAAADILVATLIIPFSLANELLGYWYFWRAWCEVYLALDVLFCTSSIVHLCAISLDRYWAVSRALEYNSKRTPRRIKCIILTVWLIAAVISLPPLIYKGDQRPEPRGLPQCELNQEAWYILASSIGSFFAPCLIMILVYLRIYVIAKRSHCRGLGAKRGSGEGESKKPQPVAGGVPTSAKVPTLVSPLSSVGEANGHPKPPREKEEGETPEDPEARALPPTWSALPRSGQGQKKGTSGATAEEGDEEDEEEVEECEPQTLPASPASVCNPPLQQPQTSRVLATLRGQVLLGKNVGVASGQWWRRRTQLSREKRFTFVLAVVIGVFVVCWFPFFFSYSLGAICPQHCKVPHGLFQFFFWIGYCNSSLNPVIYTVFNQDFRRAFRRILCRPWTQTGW

In test [2] the target is rat Neurokinin-1 Receptor (NK1), Tacr1 (gene 24807) (UniProt P14600). In words: NVS_GPCR_rNK1: NovaScreen (NVS) G Protein-Coupled Receptor Assay for rat Neurokinin-1 Receptor (NK1) (AID 2283309). A digest of the protocol: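 Rat submaxillary gland membranes; radioligand displacement read by filter-based scintillation counting after 1 h. Primary screen in duplicate at 25 uM; actives retested in concentration series; loss of binding fitted versus DMSO.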
Chain of rat Neurokinin-1 Receptor (NK1), Tacr1 (gene 24807) (P14600 whole entry, looked up): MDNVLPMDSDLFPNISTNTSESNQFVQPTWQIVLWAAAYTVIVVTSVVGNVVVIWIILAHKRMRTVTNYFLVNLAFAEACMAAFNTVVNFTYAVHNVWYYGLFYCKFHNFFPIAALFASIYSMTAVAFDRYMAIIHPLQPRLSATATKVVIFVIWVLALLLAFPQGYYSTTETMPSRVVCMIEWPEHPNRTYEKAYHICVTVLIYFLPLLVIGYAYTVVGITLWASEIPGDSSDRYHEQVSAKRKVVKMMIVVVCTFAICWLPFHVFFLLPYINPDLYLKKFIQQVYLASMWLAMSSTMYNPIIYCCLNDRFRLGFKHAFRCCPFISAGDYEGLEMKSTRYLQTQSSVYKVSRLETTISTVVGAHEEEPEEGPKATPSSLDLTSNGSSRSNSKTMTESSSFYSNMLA

Test [3] deals with rat Opioid Receptor, Non-selective Sodium (Na+) Binding, Oprm1 (gene 25601) (UniProt P33535). Description: NVS_GPCR_rOpiate_NonSelectiveNa: NovaScreen (NVS) G Protein-Coupled Receptor Assay for rat Opioid Receptor, Non-selective Sodium (Na+) Binding (AID 2283311). An outline of the steps: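 Rat forebrain membranes, radioligand displacement with filter scintillation counting, 1.5 h incubation. Screened in duplicate at 25 µM; hits then run in concentration-response up to 50 µM; loss of binding fitted versus DMSO.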
Chain of rat Opioid Receptor, Non-selective Sodium (Na+) Binding, Oprm1 (gene 25601) (P33535 whole entry, looked up): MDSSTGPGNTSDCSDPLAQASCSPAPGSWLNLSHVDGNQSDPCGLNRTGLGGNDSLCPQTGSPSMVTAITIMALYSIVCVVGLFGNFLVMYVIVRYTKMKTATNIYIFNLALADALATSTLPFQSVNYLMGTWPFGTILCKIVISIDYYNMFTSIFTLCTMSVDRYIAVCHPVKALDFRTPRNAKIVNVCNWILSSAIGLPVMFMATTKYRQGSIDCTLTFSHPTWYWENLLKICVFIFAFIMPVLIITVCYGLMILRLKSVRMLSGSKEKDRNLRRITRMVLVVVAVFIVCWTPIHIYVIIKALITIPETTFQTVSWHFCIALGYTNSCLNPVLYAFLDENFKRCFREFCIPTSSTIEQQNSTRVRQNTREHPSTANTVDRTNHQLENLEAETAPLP

Test [4] is described as follows: NVS_IC_rCaDHPRCh_L: NovaScreen (NVS) Ion Channel Assay for rat Calcium Channel, Type L, Dihydropyridine Site (CaDHPRCh_L) (AID 2283320). A digest of the protocol:
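Radioligand binding to dihydropyridine site on rat cortical membranes, filter-based scintillation counting, 1 h after dosing. Screened in duplicate at 25 uM; actives rerun in concentration-response up to 50 uM. Loss of signal versus DMSO baseline.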

Test [5] deals with Sodium channel protein type 1 subunit alpha (Rattus norvegicus) (UniProt P04774). In words: NVS_IC_rNaCh_site2: NovaScreen (NVS) Ion Channel Assay for rat Sodium Channel, Site 2 (NaCh) (AID 2283322).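 Further: hit means loss of radioligand binding signal relative to DMSO so AC50 marks displacement.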 A digest of the protocol: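 Membranes: rat forebrain. Format: competitive radioligand displacement, filter separation, scintillation readout, 1 h exposure. Primary screen in duplicate at 25 uM; actives retested in concentration series.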

In test [6] the target is rat Gamma-Aminobutyric Acid Type B Receptor (GABBR), Gabbr1 (gene 81657) (UniProt Q9Z0U4). In words: NVS_GPCR_rGABBR: NovaScreen (NVS) G Protein-Coupled Receptor Assay for rat Gamma-Aminobutyric Acid Type B Receptor (GABBR) (AID 2283301). A digest of the protocol: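 Radioligand displacement on rat cortical membranes, 1 h, filter-based scintillation counting. Primary screen at 25 uM in duplicate; compounds passing threshold re-tested in concentration-response up to 50 uM; loss of binding fitted against DMSO.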
Chain of rat Gamma-Aminobutyric Acid Type B Receptor (GABBR), Gabbr1 (gene 81657) (Q9Z0U4 whole entry, looked up): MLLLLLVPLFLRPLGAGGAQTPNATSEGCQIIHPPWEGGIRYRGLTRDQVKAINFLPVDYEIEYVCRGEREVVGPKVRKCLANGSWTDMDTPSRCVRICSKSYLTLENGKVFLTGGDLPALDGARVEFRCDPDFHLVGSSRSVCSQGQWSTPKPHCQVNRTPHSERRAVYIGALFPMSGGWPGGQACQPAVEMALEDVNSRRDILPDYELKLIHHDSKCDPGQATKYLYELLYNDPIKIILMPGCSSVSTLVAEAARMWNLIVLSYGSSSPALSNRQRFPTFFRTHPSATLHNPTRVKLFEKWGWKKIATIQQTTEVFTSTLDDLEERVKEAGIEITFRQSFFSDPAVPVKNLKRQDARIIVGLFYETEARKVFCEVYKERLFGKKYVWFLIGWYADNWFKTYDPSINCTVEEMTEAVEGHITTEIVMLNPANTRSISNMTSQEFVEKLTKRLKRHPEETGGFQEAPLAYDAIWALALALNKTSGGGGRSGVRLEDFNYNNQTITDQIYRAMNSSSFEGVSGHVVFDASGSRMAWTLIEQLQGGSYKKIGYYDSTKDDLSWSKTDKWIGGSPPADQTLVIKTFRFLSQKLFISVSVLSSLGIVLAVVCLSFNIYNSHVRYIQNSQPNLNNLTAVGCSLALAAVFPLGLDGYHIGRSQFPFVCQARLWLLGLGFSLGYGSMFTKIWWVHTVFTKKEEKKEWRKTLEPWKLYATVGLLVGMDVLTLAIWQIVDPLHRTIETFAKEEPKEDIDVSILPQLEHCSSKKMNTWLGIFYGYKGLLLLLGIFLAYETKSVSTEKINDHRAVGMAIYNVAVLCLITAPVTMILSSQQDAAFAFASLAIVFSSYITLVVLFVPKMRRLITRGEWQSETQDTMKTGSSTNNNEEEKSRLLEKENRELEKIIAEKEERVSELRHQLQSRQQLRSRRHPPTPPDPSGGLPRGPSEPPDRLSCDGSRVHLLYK

Test [7] addresses rat Glutamate, AMPA Site (AMPA), Gria1 (gene 50592) (UniProt P19490). In words: NVS_LGIC_rAMPA: NovaScreen (NVS) Ligand-Gated Ion Channel Assay for rat Glutamate, AMPA Site (AMPA) (AID 2283324). A digest of the protocol: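 Rat forebrain membranes; radioligand binding read 1 h after dosing by filtration and scintillation counting. Duplicate single-point screen at 25 uM, then concentration-response to 50 uM for threshold hits (e.g. 30% inhibition); loss of signal vs DMSO.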

Chain of rat Glutamate, AMPA Site (AMPA), Gria1 (gene 50592) (P19490 whole entry, looked up): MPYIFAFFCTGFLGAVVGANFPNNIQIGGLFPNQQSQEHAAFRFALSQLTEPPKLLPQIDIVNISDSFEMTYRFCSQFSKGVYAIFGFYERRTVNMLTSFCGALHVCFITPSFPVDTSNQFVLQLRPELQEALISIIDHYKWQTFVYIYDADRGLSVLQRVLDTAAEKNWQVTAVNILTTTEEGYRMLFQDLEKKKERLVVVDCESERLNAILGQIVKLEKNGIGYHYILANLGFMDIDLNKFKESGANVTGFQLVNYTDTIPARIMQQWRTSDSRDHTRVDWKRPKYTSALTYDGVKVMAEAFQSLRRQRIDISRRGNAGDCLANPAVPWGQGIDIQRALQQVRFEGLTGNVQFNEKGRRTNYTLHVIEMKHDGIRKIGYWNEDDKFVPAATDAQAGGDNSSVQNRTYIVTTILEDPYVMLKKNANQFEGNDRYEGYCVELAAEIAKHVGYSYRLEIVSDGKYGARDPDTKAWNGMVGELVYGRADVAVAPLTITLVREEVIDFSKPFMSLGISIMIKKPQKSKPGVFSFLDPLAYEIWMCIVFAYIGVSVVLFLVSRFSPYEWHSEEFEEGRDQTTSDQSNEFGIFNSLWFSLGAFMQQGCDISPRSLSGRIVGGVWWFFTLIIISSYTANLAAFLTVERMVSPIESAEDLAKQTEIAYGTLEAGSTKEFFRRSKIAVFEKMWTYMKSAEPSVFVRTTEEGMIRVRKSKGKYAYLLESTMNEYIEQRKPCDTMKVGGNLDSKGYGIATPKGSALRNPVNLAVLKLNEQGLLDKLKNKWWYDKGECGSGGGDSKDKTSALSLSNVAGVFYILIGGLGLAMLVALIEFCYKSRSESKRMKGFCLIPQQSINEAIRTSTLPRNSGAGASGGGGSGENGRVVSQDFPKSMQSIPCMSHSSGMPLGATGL

In the case of `CN1CCN(Cc2cc(-c3ccc4[nH]c(=O)oc4c3)co2)[C@@H](c2ccc(F)cc2)C1`, the AC50 in test [1] was 15.8 µM (active); in test [2] it was 22 µM (active); in test [4] it was 15 µM (active); in test [5], 7.72 µM (active). Besides, the outcome in test [3] was inactive.

In the case of `Cc1oc(-c2ccccc2)nc1CCOc1cccc2c1ccn2CCC(=O)O`, the AC50 in test [6] was 15.9 µM (active).

For the molecule `Nc1ccc(S(=O)(=O)c2ccc(N)cc2)cc1`, in test [3], the call was inactive.

As for `COc1cc(S(=O)(=O)O)c(C)cc1N=Nc1c(O)ccc2cc(S(=O)(=O)O)ccc12`, the AC50 in test [2] was 25 µM (active).

Turning to `CCCCCCCC=O`, the call in test [7] was inactive.

In the case of `Nc1ccccc1N`, in test [2], the call was inactive.

Regarding `COc1cc(-c2nc(NC(=O)c3cc4cc(C)cc(C)c4n3CC(=O)O)sc2CCC2CCCCC2)c(OC)cc1Cl`, the AC50 in test [4] is 6.08 µM (active); in test [5] it was 9.13 µM (active).

Consider `Cc1c(C(=O)O)c(O)cc2c1C(=O)c1c(O)c([C@@H]3O[C@H](CO)[C@@H](O)[C@H](O)[C@H]3O)c(O)c(O)c1C2=O`, for which the molecule was classed as inactive in test [5].
